# Source: the supplement of paper PMC6279402
# ± gives the standard deviation of the averaged measurements.
# Tested on: A549
# Assay: relative viability (normalised to negative control = 1, bortezomib = 0) (fraction); higher = less cytotoxic
# Conditions: inflammatory serum-free RHB-A with cytokines + LPS, 5 d + 24 h CellTiter-Blue
# [1] = compound 30 nM, GSK126 pretreatment: 5 uM GSK126
# [2] = compound 30 nM, GSK126 pretreatment: none (vehicle)
# [3] = compound 300 nM, GSK126 pretreatment: 5 uM GSK126
# [4] = compound 300 nM, GSK126 pretreatment: none (vehicle)
SMILES,relative viability [1],relative viability [2],relative viability [3],relative viability [4]
CS(=O)(=O)N1CCN(Cc2cc3nc(-c4cccc5[nH]ncc45)nc(N4CCOCC4)c3s2)CC1,0.716 ± 0.093,0.719 ± 0.062,0.339 ± 0.066,0.411 ± 0.017
Cc1nc(Nc2ncc(C(=O)Nc3c(C)cccc3Cl)s2)cc(N2CCN(CCO)CC2)n1 [Dasatinib],0.89 ± 0.089,0.882 ± 0.093,1.03 ± 0.077,0.956 ± 0.12
CC[C@@H]1C(=O)N(C)c2cnc(Nc3ccc(C(=O)NC4CCC(N5CCN(CC6CC6)CC5)CC4)cc3OC)nc2N1C(C)C (stereo partly specified) [BI6727 (Volasertib)],0.404 ± 0.1,0.38 ± 0.095,0.227 ± 0.042,0.249 ± 0.097
O=c1cc(-c2cccc3c2Sc2ccccc2S3)oc(N2CCOCC2)c1,0.781 ± 0.04,0.845 ± 0.035,0.833 ± 0.044,0.875 ± 0.069
CCOc1cc2ncc(C#N)c(Nc3ccc(OCc4ccccn4)c(Cl)c3)c2cc1NC(=O)/C=C/CN(C)C [Neratinib],0.713 ± 0.16,0.675 ± 0.14,0.196 ± 0.014,0.183 ± 0.014
Clc1ccc(C(c2ccccc2Cl)C(Cl)Cl)cc1 (stereo unspecified),0.827 ± 0.1,0.804 ± 0.093,0.832 ± 0.16,0.983 ± 0.12
Cc1cnc(Nc2ccc(N3CCN(C)CC3)cc2)nc1Nc1cccc(S(=O)(=O)NC(C)(C)C)c1,1.22 ± 0.15,1.2 ± 0.08,1.2 ± 0.023,1.27 ± 0.053
CC1=C(/C=C/C(C)=C/C=C/C(C)=C/C(=O)O)C(C)(C)CCC1 [Retinoic acid; Tretinoin; 13-cis-retinoic acid],1.04 ± 0.088,0.922 ± 0.043,1.34 ± 0.05,1.14 ± 0.064
O=c1cc(N2CCOCC2)oc2c(-c3ccccc3)cccc12,0.773 ± 0.033,0.819 ± 0.048,0.748 ± 0.15,0.835 ± 0.068
O=C1NC(=O)/C(=C/c2ccc(-c3ccc(F)cc3O)o2)S1,0.977 ± 0.15,0.857 ± 0.062,0.744 ± 0.082,0.839 ± 0.1
Nc1nc(Cl)nc2c1ncn2[C@@H]1O[C@H](CO)[C@@H](O)[C@@H]1F [Clofarabine],0.74 ± 0.12,0.693 ± 0.026,0.28 ± 0.047,0.256 ± 0.027
COc1cccc(-c2cc(=O)c3ccccc3o2)c1N,0.734 ± 0.07,0.794 ± 0.057,0.726 ± 0.19,0.825 ± 0.078
Cn1nnc2c(C(N)=O)ncn2c1=O [Temozolomide],0.831 ± 0.044,0.837 ± 0.029,0.828 ± 0.067,0.943 ± 0.061
COc1cc(Nc2ncc(F)c(Nc3ccc4c(n3)NC(=O)C(C)(C)O4)n2)cc(OC)c1OC [R406(free base); R406],0.92 ± 0.13,0.896 ± 0.067,1.23 ± 0.096,1.22 ± 0.087
CC(=O)Nc1cccc(-n2c(=O)n(C3CC3)c(=O)c3c(Nc4ccc(I)cc4F)n(C)c(=O)c(C)c32)c1,0.144 ± 0.01,0.171 ± 0.011,0.0602 ± 0.013,0.0354 ± 0.0045
Nc1nc2[nH]cc(CCc3ccc(C(=O)N[C@@H](CCC(=O)O)C(=O)O)cc3)c2c(=O)[nH]1 [Pemetrexed; Pemetrexed Disodium],0.89 ± 0.07,0.88 ± 0.078,0.829 ± 0.1,0.879 ± 0.095
Nc1nc(F)nc2c1ncn2[C@@H]1O[C@H](COP(=O)(O)O)[C@@H](O)[C@@H]1O [Fludarabine; Fludarabine phosphate],0.858 ± 0.071,0.879 ± 0.098,0.891 ± 0.089,0.842 ± 0.055
COc1ccc(S(=O)(=O)N(C(C)=O)c2ccccc2/C=C/c2cc[n+]([O-])cc2)cc1,0.924 ± 0.032,0.914 ± 0.033,0.663 ± 0.032,0.623 ± 0.056
COc1cc(Nc2c(C#N)cnc3cc(OCCCN4CCN(C)CC4)c(OC)cc23)c(Cl)cc1Cl [Bosutinib(SKI-606)],0.984 ± 0.052,0.991 ± 0.061,0.65 ± 0.061,0.7617 ± 0.007
O=C(CCCCCCC(=O)Nc1ccccc1)NO [Vorinostat; SAHA],0.83 ± 0.15,0.868 ± 0.073,0.891 ± 0.17,1 ± 0.19
Cc1cc(Nc2cc(N3CCN(C)CC3)nc(Sc3ccc(NC(=O)C4CC4)cc3)n2)n[nH]1,0.766 ± 0.087,0.717 ± 0.062,0.584 ± 0.067,0.459 ± 0.052
OCCn1cc(-c2cnc3nnn(Cc4ccc5ncccc5c4)c3n2)cn1,0.969 ± 0.045,0.9847 ± 0.0075,0.972 ± 0.058,0.9557 ± 0.0093
O=NN(CCCl)C(=O)NCCCl [Carmustine],0.852 ± 0.1,0.858 ± 0.13,0.894 ± 0.046,0.955 ± 0.072
COc1ncc(-c2ccc3nccc(-c4ccnnc4)c3c2)cc1NS(=O)(=O)c1ccc(F)cc1F,0.0446 ± 0.01,0.0459 ± 0.0045,0.00279 ± 0.0028,0.00434 ± 0.0032
O=C(NC1CCNCC1)c1n[nH]cc1NC(=O)c1c(Cl)cccc1Cl,0.969 ± 0.17,0.924 ± 0.074,0.0464 ± 0.029,0.136 ± 0.057
Cc1ccc(-c2cc(C(F)(F)F)nn2-c2ccc(S(N)(=O)=O)cc2)cc1 [Celecoxib],0.842 ± 0.065,0.787 ± 0.09,0.783 ± 0.13,0.908 ± 0.14
Cc1cn(-c2cc(NC(=O)c3ccc(C)c(Nc4nccc(-c5cccnc5)n4)c3)cc(C(F)(F)F)c2)cn1 [Nilotinib],1.02 ± 0.13,0.993 ± 0.089,1.14 ± 0.17,1.07 ± 0.069
Nc1cccc2c1CN(C1CCC(=O)NC1=O)C2=O (stereo unspecified) [Lenalidomide],0.854 ± 0.11,0.789 ± 0.061,0.882 ± 0.059,0.82 ± 0.035
COC(=O)Nc1ccc(-c2nc(N3CCOCC3)c3cnn(C4CCN(Cc5cccnc5)CC4)c3n2)cc1,0.851 ± 0.12,0.869 ± 0.13,0.847 ± 0.061,0.832 ± 0.097
